Experimental data reported in PubChem BioAssay (NCATS).
Several values for one entry are separate records, joined by “and”; a condition that tells them apart may be missing. Equal entries are not always repeated. Records with an inconclusive call do not appear. Entries that show only a call come without a potency. Activity calls are given as the source filed them. Calls follow the shape of the dose curve; as a rule, active = well fitted inhibition curve with a large enough effect; inconclusive = small, poorly fitted or top-dose-only effect; inactive = no such curve, though single readings can be large or run the other way. Where a SMILES comes first, the peptide text is derived from it. [ ]: non-standard residue; d: D form. ξ: configuration not given here. ξPhe(βξ-Me) = CC(c1ccccc1)C(N)C(=O)O; GABA = NCCCC(=O)O

Experiment: Primary qHTS for inhibitors of nuclear receptor binding SET domain protein 2 (NSD2) in an RCH-ACV wild type WT cells (2C) (AID 1645877); also: nearly all actives have a fitted effect of over 70% in size
Conditions: RCH-ACV (leukaemia line) NSD2 WT (2C) viability, CellTiter-Glo, 72 h; series mostly up to 44.9 µM
Potency is read from the fitted curve at half-maximal effect.

| SMILES | Potency |
| --- | --- |
| C[C@@H](O)[C@H](NC(=O)c1ccc(C#Cc2ccc(CN3CCOCC3)cc2)cc1)C(=O)NO | inactive |
| COc1ccccc1Oc1ccc(N(Cc2cccnc2)S(=O)(=O)CC(F)(F)F)cc1 | inactive |
| NC(=O)c1cccc2cn(-c3ccc(C4CCCNC4)cc3)nc12 (stereo not given) | 2.05 µM (active) |
| CCCN1CCC(c2cccc(S(C)(=O)=O)c2)CC1 | inactive |
| C[C@@H]1CC[C@@]2(OC1)O[C@H]1C[C@H]3[C@@H]4CC=C5C[C@@H](O)CC[C@]5(C)[C@H]4CC[C@]3(C)[C@H]1[C@@H]2C | inactive |
| CC(=O)OC1CC2C3(C)CCC(OC(=O)CC(=O)O)C(C)(C)C3CCC2(C)C2(C)CCC(C3(C)CCC(=O)O3)C12 (stereo not given) | inactive |
| COC(=O)C[C@H]1C(C)(C)[C@H](OC(=O)C(C)C)[C@@]2(O)C(=O)[C@]1(C)C1CC[C@]3(C)C(CC(=O)O[C@H]3c3ccoc3)[C@]13O[C@@H]32 (stereo not given in full) | inactive |
| CC1CCC2(C=O)C(CO)=CCCC2C1(C)CC(=O)O (stereo not given) | inactive |
| C[C@]1(CO)CCC[C@]2(C)C3=C(CCC12)COC3 (stereo not given in full) | inactive |
| Cn1nnc(-c2ccc(-c3ccc(N4C[C@H](CO)OC4=O)cc3F)cn2)n1 | inactive |
| CN1CCN(Cc2ccc(-c3cnc4[nH]cc(-c5ccc6[nH]ccc6c5)c4c3)cc2)CC1 | 1.45 µM (active) |
| CCCCc1ccc(C(=O)Nc2cc(-c3ccc(Cl)cc3)nn2-c2ccc(Cl)cc2)cc1 | inactive |
| CC1=C(C(=O)O)/C(=C\CO[C@@H]2O[C@H](CO)[C@@H](O)[C@H](O)[C@H]2O)C(OC(=O)/C=C\c2ccc(O)cc2)C1 (stereo not given in full) | inactive |
| CCOC(=O)C(CCc1ccccc1)NC(C)C(=O)N1C(=O)N(C)CC1C(=O)O (stereo not given) | inactive |
| COc1ccc(CC2C(=O)NC(C)C(=O)N(C)C3Cc4ccc(cc4)Oc4cc(ccc4OC4OC(CO)C(O)C(O)C4O)CC(C(=O)NC(C)C(=O)NC(C)C(=O)N2C)N(C)C3=O)cc1 (stereo not given) | 0.0097 µM (active) |
| C=C1C[C@]23C[C@H]1CC[C@H]2[C@]1(C)CCC[C@@](C)(C(=O)O)[C@H]1[C@@H]3C(=O)O | inactive |
| CC1=C(C(=O)O)/C(=C/CO[C@@H]2O[C@H](COC(=O)/C=C/c3ccc(O)cc3)[C@@H](O)[C@H](O)[C@H]2O)C(O)C1 (stereo not given in full) | inactive |
| C=CC[C@]12C[C@@H](OC)C(=O)C(OC)=C1O[C@@H](c1cc(OC)c3c(c1)OCO3)[C@@H]2C | inactive |
| CC(C)=C/C=C\[C@H](C)[C@H]1CC[C@]2(C)C[C@@H]3C(C)=CC(=O)C3/C(CO)=C\C[C@@H]12 (stereo not given in full) | 11.3 µM (active) |
| OC[C@H]1O[C@@H](Oc2cc(O)c3c(c2)O[C@@H](c2ccc(O)cc2)[C@H](O)C3)[C@H](O)[C@@H](O)[C@@H]1O | inactive |
| CC1NC(=O)CCCNC(=O)C(Cc2c[nH]c3ccccc23)NC(=O)C(C)NC(=O)C(C(C)C)NC(=O)C(C(C)c2ccccc2)NC(=O)C(C(C)C)NC1=O (stereo not drawn) (cyclo([GABA]AV[ξPhe(βξ-Me)]VAW); configuration not given here) | inactive |
| Cc1ccccc1NC(=O)Nc1ccc(CC(=O)N(C)[C@@H](CC(C)C)C(=O)NCC[C@H](NC(=O)[C@@H]2CCCN2S(=O)(=O)c2cc(Cl)cc(Cl)c2)C(=O)O)cc1 | inactive |
| O=C(/C=C/c1ccc(O)cc1)N[C@@H](Cc1ccc(O)cc1)C(=O)O | inactive |
| COC(=O)C1(C)CCC2(C(=O)O)CCC3(C)C(=CCC4C5(C)CC(O)C(OC6OCC(O)C(O)C6O)C(C)(CO)C5CCC43C)C2C1 (stereo not given) | inactive |
| CCN1CCN(Cc2ccc(NC(=O)c3ccc(C)c(NC(=O)c4cncc(-c5cccs5)c4)c3)cc2C(F)(F)F)CC1 | 51.5 nM (active) and 186 nM (active) |
| COC(=O)C1=CO[C@@H](O[C@@H]2O[C@H](CO)[C@@H](O)[C@H](O)[C@H]2O)[C@@H]2C(CO)=CC[C@]12O | inactive |
| CCn1c(=O)c(-c2ccn[nH]2)cc2c(C)nc(N)nc21 | 1.18 µM (active) |
| CC1CC2OC3(OC2C(C)(C)O)C1C1(C)CCC24CC25CCC(O[C@@H]2OC[C@@H](O)[C@H](O)[C@H]2O)C(C)(C)C5CC=C4C1(C)C3O (stereo not given in full) | inactive |
| COc1c(Nc2ncc(Cl)c(N[C@H]3[C@@H](C(N)=O)[C@@H]4C=C[C@H]3C4)n2)ccc2c1CC[C@@H](N1CCOCC1)CC2 | 3.25 µM (active) |
| C[S+](CC[C@H](N)C(=O)[O-])C[C@H]1O[C@@H](n2cnc3c(N)ncnc32)[C@H](O)[C@@H]1O (stereo not given in full) | inactive |
